Data on 14 compounds can be found in PubChem BioAssay (NCI).

Experiment in all cases: NCI-60 one-dose screen, 48 h (100 = growth as untreated, 0 = no growth, -100 = all killed)
Holding throughout (conditions): 10 µM unless noted

Assay [1] has as its system NCI-H23 lung.
The test system of assay [2] is NCI-H226 lung.
The test system of assay [3] is NCI-H322M lung.
Assay [4] concerns HOP-62 NSCLC.
Assay [5] has as its system NCI-H460 lung.
Assay [6] relates to HOP-92 NSCLC.
Assay [7] relates to NCI-H522 lung.
Assay [8] has as its system A549/ATCC NSCLC.
Assay [9] deals with 786-0 renal.
The subject of assay [10] is COLO 205 colon.

This is part of a sample that, as a whole, favours compounds with a hit. Of some 83,000 tested, about 20% had one in any assay.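 How to read the values: 0–100, growth inhibition (40 = 60% inhibited); 0, no net growth; -100 to 0, cell death (-40 = 40% of starting cells died; -100 = all dead).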 Values without a mark were called inactive. The source made the active and inactive calls. The calls were made as follows: active = growth percent below 10; inactive = the rest.

On to `COc1ccc(OCC(O)CN2CCN(c3ccc(Cl)cc3)CC2)cc1` (stereo not given), for which the growth is 228% in assay [1]; 86.3% in assay [2]; 89.6% in [3]; 103% in assay [4]; 93.4% in assay [5]; 97.9% in assay [6]. Also, the growth in [7] was 74.3%; in assay [8] it was 93.2%; in assay [9] it was 151%; in assay [10], 95.7%.
For the compound `CCOc1ccc(-n2c(-c3cc(OC)c(OC)c(OC)c3)nnc2-c2ccc(OC)cc2N)cc1`, the growth in assay [1] is 76.4%; in [2], 80.1%; in assay [3], 81.3%; in assay [4], 78.3%; in [5], 42.3%; in [6], 73.1%. The growth in assay [7] was 52.6%; in [8] it was 54.9%; in assay [9], 89.5%; in assay [10], 51%.
As for `COc1cc(C(=O)C[n+]2ccccc2)ccc1OC(C)=O`, the growth is 106% in [1]; 96.3% in assay [2]; 106% in [3]; 94.6% in assay [4]; 99% in assay [5]; 91.5% in assay [6]. For the same compound, the growth in assay [7] is 98%; in assay [8], 98.3%; in assay [9], 90.9%; in assay [10] it was 104%.
As for `O=C(O)c1ccccc1C(=O)c1ccc(I)cc1`, the growth in assay [1] was 102%; in [2] it was 101%; in assay [3], 104%; in assay [4], 88.7%; in assay [5], 105%; in [6], 78.3%. Also, the growth in assay [7] is 75.5%; in [8], 98.4%; in [9], 99%; in assay [10] it was 103%.
For the compound `C=C1C(=O)O[C@H]2[C@H]1CC/C(COC(=O)c1ccc(Cl)nc1)=C\CC[C@@]1(C)O[C@@H]21`, the growth is 47.5% in assay [1]; -9.06% (active) in assay [2]; 68.4% in assay [3]; 57.1% in assay [4]; 56.1% in assay [5]; -40.1% (active) in [6]. Moreover, the growth was -83.7% (active) in assay [7], 39.7% in [8], 9.88% (active) in assay [9] and -73.3% (active) in assay [10].
With `COc1cc(/C=C/C(=O)N2CCC=CC2=O)cc(OC)c1OC`, the growth is 62.3% in [1]; 109% in [2]; 84.3% in assay [3]; 82.8% in assay [4]; 76% in assay [5]; 28.9% in assay [6]. In addition, the growth is -68.2% (active) in assay [7], 72.3% in assay [8], 29.5% in [9] and 5.08% (active) in assay [10].
Turning to `CCOc1ccc(Cc2nccc3cc(OCC)c(OCC)cc23)cc1OCC`, the growth in assay [1] was 34%; in assay [2] it was 73.3%; in assay [3], 66.8%; in assay [4] it was 67.7%; in assay [5], 48%; in [6] it was 52%. The growth in assay [7] is 56.4%; in assay [8], 64.6%; in assay [9], 64.8%; in [10], 76.2%.
For the compound `COc1cc(NS(=O)(=O)c2ccc(N)cc2)ncn1`, the growth in assay [1] is 101%; in assay [2], 112%; in [3], 104%; in assay [4], 108%; in assay [5], 110%; in assay [6], 105%. For the same compound, the growth in assay [7] was 114%; in assay [8], 102%; in assay [9], 99.1%; in assay [10], 113%.
Consider `C=C1C(=O)O[C@H]2[C@H]1CC/C(COC(=O)n1ccnc1C)=C\CC[C@@]1(C)O[C@@H]21`, for which the growth in assay [1] was 98.7%; in assay [2], 91.2%; in assay [3], 98.3%; in assay [4], 99.4%; in assay [5] it was 105%; in assay [6], 106%. The growth in [7] was 66.3%; in [8] it was 89.3%; in assay [9], 95.7%; in [10], 89.8%.
Consider `COc1cc(NC(=O)c2cc(OC)c3ccn(C)c3c2)cc2c1C[C@]1(C)CC[C@@H](O)C(C)(C)[C@H]1O2`, for which the growth in assay [1] was 79.9%; in assay [2] it was 106%; in assay [3], 90.4%; in assay [4], 46.1%; in [5], 49.2%; in assay [6] it was 44.6%. Also, the growth was 76.1% in assay [7], 63.6% in assay [8], -1.08% (active) in assay [9] and 51.7% in assay [10].
Take `COc1ccc2c(c1)C(=O)/C(=C/c1cccc(OCC(=O)c3ccccc3)c1)O2`: the growth in assay [1] is 41.4%; in [2] it was 80.9%; in [3], 108%; in assay [4], 103%; in assay [5], 93.1%; in assay [6], -58.8% (active). The growth was -67.7% (active) in assay [7], 105% in assay [8], 104% in [9] and -12.5% (active) in assay [10].
As for `O=C1CCC(=O)N1C1CCCCC1`, the growth in assay [1] was 93%; in [2] it was 97.1%; in assay [3], 81.5%; in assay [4], 93.3%; in [5] it was 104%; in assay [6] it was 102%. In addition, the growth in assay [7] is 103%; in [8], 115%; in assay [9] it was 106%; in assay [10] it was 101%.
For `C/C(=N\N=C1/SCC(=O)N1c1ccccc1)c1ccco1`, the growth is 99.4% in assay [1]; 124% in [2]; 89.8% in assay [3]; 137% in [4]; 123% in assay [5]; 63.3% in assay [6]. Moreover, the growth was 75.4% in [7], 114% in [8], 52% in assay [9] and 130% in assay [10].
Consider `CCCOC(=O)c1ccc([N+](=O)[O-])o1`, for which the growth in assay [1] is 108%; in assay [2], 109%; in assay [3] it was 108%; in [4], 114%; in assay [5] it was 91.4%; in assay [6] it was 109%. Further, the growth in assay [7] was 85.4%; in assay [8], 101%; in assay [9], 108%; in [10] it was 120%.
